Unmarked numbers belong to inactive results. Activity calls are given as the source filed them.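 How the source made its calls: active means inhibition reaching about 16% in any single replicate (limit read from the data); inactive means the rest.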
molecular target: Hexokinase HKDC1 (Homo sapiens) (UniProt Q2TB90); experiment: compounds lowering human HKDC1 activity – biochemical, single concentration, confirmation (AID 504710); details: recombinant HKDC1, G6PDH/diaphorase/resazurin fluorescence; at 20 µM; hits give high values
Sequence (Q2TB90 whole entry, looked up): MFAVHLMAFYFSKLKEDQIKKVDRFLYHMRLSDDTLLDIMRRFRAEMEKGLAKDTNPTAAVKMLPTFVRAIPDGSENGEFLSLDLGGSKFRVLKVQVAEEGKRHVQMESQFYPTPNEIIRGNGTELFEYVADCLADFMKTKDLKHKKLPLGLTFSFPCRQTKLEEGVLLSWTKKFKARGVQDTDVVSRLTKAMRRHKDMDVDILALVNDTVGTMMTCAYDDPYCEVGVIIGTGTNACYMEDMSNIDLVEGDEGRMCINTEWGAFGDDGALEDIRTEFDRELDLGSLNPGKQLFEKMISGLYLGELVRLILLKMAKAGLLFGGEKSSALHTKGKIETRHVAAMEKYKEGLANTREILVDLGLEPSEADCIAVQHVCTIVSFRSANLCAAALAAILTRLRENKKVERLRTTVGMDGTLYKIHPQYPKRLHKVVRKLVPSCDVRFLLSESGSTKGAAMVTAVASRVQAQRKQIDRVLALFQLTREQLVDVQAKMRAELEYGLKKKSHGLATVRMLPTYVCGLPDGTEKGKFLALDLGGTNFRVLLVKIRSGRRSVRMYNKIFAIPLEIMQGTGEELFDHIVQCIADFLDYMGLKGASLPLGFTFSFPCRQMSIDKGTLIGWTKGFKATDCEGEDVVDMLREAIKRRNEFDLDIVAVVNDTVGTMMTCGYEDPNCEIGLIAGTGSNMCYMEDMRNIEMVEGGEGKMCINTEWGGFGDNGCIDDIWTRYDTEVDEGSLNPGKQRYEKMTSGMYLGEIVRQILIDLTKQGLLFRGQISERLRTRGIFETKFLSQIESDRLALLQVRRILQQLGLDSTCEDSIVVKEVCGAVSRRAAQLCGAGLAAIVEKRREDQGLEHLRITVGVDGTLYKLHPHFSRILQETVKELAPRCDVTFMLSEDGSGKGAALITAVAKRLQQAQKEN

SMILES | inhibition
CCOc1ccc(-n2c(C)cc(C(=O)CCl)c2C)cc1 | 28.5% (active)
CCc1c(C)c(C#N)c2nc3ccccc3n2c1NC | -43.3%
COc1ccc(NC(=O)CSc2ccc(-c3cccnc3)nn2)c(OC)c1 | 38.8% (active)
Cc1ccc(N=Cc2cc(Cc3ccccc3Cl)cc([N+](=O)[O-])c2O)c(O)c1 | 30.2% (active)
CCOC(=O)c1c(C)[nH]c(C2=NNC(=Nc3ccccc3)SC2)c1C | -141%
CCc1ccc2c(c1)C(NC(C)=O)C(=O)N2CCN1CCOCC1 (configuration not stated) | 57.2% (active)
COc1cc2c(cc1OC)-c1cc(NCc3ccccn3)nc(=O)n1CC2 | 54% (active)
CCc1ccc(S(=O)(=O)/N=C2\C=C(Nc3cccc(C(=O)O)c3)C(=O)c3ccccc32)cc1 | 64.8% (active)
Cc1ccc2oc(=O)c3cnn(CC(=O)N4CCc5ccccc5C4)c3c2c1 | -50.8%
Cc1ccc(N=C2C(=S)N(c3ccc(C)cc3)C(=N)N2/N=C/c2ccc(Cl)cc2)cc1 | -45.3%
NC(=O)C1CCN(C2=C(Cl)C(=O)c3ccccc3C2=O)CC1 | 73% (active)
O=C(CSc1cccc2cccnc12)N/N=C/c1cccnc1 | -46.6%
COC1(NS(=O)(=O)c2ccc(Br)cc2)C(C)=CC(=O)C=C1C | 26.3% (active)
N#Cc1c(SCC(=O)Nc2nc3ccc(Br)cc3s2)sc2c(O)cc(=O)[nH]c12 | 44.9% (active)
Cc1ccc(C(=O)c2c(C)oc3c2C(=O)C(=O)c2ccccc2-3)cc1 | 46.2% (active)
Cc1[nH]c2ccccc2c1C1=CC(=O)C=CC1=O | 52.9% (active)
COc1cc(OC)cc(C(=O)NC(=S)NNC(=O)c2cnccn2)c1 | -40%
CC(=NNC(=S)N1CCN(C2CCCCCC2)CC1)c1ccccn1 | -39.9%
O=C(O)[C@@H](c1ccccc1)N1Cc2ccccc2C1=O | 43.8% (active)

SMILES | inhibition
COc1ccc(S(=O)(=O)Nc2cc(SCC(=O)O)c(O)c3ccccc23)cc1 | 47.2% (active)
CCc1ccc(C2=NNC(=Nc3cccc(S(=O)(=O)N(C)C)c3)SC2)cc1 | -141%
O=C1C(Cl)=C(NC(=O)c2ccccc2)C(=O)C(Cl)=C1NC(=O)c1ccccc1 | 41.4% (active)
O=C1C(Nc2ccccc2)=C/C(=N/S(=O)(=O)c2cccs2)c2ccccc21 | 65% (active)
CCCc1nc2c(c(=O)c3ccccc3n2C)c(=O)n1-c1ccc(F)cc1 | 58.5% (active)
COc1cc(N=c2ssnc2Cl)cc(OC)c1OC | -45.9%
COC(=O)c1ccc(CCc2cc(O)c(Br)cc2O)cc1 | 54.2% (active)
CC(OC(=O)c1cc(O)c2ccccc2c1O)C(=O)Nc1ccc(C(N)=O)cc1 (configuration not stated) | 28.4% (active)
CC(=O)N(C1=C(Cl)C(=O)c2ccccc2C1=O)C1CCCCC1 | 78.2% (active)
CCOc1ccccc1Nc1nnc(SCc2nnc(-c3cc(OC)c(OC)c(OC)c3)o2)s1 | 44.7% (active)
COc1cc(/C=C2\SC(c3ccc(C)cc3)=NC2=O)ccc1O | 32.2% (active)
Cc1nc2c(c(=O)c3ccccc3n2C)c(=O)n1-c1ccccc1 | 56% (active)
O=C(CSc1n[nH]c(-c2cccnc2)n1)Nc1ccc([N+](=O)[O-])cc1Br | 56.4% (active)
O=C(O)c1ccc(N=Cc2c(O)ccc3ccccc23)cc1 | 43% (active)
Cc1ccc(S(=O)(=O)/N=C2/C=C(Sc3ncn[nH]3)C(=O)c3ccccc32)cc1 | 63.3% (active)
CCn1cc(C(=O)NCc2ccc3c(c2)OCO3)c2cc(OC)c(OC)cc2c1=O | 45.9% (active)
CN(C)c1ccc(Cc2cc3c(O)ccc(O)c3cc(Cc3ccc(N(C)C)cc3)c2=O)cc1 | 44.7% (active)
Cc1ccc(N=c2ssnc2Cl)cc1 | -43.7%

Reference: PubChem BioAssay AID504710 (Sanford-Burnham Center for Chemical Genomics, 2011)
